# Screening results as filed in PubChem.
# Sampled rows, rich in hits. Any-hit rate of the full collection: about 27%.
# CYP2C9 activ: activators of human CYP2C9; P11712; recombinant CYP2C9, luciferin-H conversion, luminescence; hits give high values; factor 1 = untreated enzyme, 0 = blocked; activation factor at 5 µM; 96,000 tested, 1.4% active; AID 1024;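 active means activation factor of 2 or more for CYP2C9 at a 5 µM dose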
# Target sequence (P11712 whole entry, looked up): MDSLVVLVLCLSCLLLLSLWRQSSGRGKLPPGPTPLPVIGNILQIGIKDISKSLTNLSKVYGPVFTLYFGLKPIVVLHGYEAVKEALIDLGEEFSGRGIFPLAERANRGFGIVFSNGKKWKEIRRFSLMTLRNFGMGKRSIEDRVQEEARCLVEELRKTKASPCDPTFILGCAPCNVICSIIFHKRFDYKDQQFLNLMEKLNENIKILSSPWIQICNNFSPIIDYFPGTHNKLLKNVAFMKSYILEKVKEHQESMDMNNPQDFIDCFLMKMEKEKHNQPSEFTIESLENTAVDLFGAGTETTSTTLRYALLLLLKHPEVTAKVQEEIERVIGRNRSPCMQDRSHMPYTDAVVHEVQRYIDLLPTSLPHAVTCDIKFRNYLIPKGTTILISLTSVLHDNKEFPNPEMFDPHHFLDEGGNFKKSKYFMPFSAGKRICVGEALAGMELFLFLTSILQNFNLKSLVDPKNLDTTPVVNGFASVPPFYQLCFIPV
# sEH inhibitor: inhibitors of human soluble epoxide hydrolase. P34913. recombinant human sEH enzymatic activity assay. inhibition, % at 2 µM. 91,000 tested, 0.34% active; in the data active means inhibition above about 80%
# CYP2C19 inhib: inhibitors of human CYP2C19. P33261. CYP2C19 Supersomes, luciferin-H EGE luminescence, 30 min. inhibition, % at 5 µM. 96,000 tested, 21% active. AID 778;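 active means CYP2C19 inhibition above a set limit at 5 µM in the primary screen, cut at about 50% in these data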
# CYP2C19 activ: cytochrome P450 2C19 (human) activation. recombinant CYP2C19, luciferin-H EGE luminescence; hits give high values; 0 = fully inhibited enzyme, 1 = untreated enzyme. activation factor at 5 µM. 96,000 tested, under 10 active. AID 1025;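 active means activation factor of at least 2 at 5 µM in the primary screen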
# sEH act: increases human soluble epoxide hydrolase activity; AID 717; purified human sEH enzymatic activity, activator screen; P34913; activation, % at 2 µM; 91,000 tested, 0.04% active; in the data active means activation above about 37%
# CYP2C9 inhib: human CYP2C9 inhibition; CYP2C9 Supersomes, luciferin-H conversion, luminescence; inhibition, % at 5 µM; 96,000 tested, 20% active; AID 777;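 active means blocking of liver enzyme CYP2C9 beyond about 50% at 5 µM, limit read from the data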
# A number is an active result; . = inactive; / = not tested or not shown.
SMILES,CYP2C9 activ,sEH inhibitor,CYP2C19 inhib,CYP2C19 activ,sEH act,CYP2C9 inhib
COC(=O)c1c(C)[nH]c(C(=O)COC(=O)Cc2ccc3c(c2)OCCO3)c1C,.,.,.,.,.,81.2
CCCc1ccc(C(C)NC(=O)c2cnccn2)cc1 (stereo not given),.,.,76.5,.,.,52.6
CC(C#N)Sc1nc2ccccc2c(=O)n1-c1ccccc1 (stereo not given),.,/,.,.,/,.
O=C(Nc1ccc2oc(-c3ccc4ccccc4c3)nc2c1)c1ccc2c(c1)OCCO2,.,.,.,.,.,.
CCC1(CC)Cc2ccccc2C(CC(=O)N2CCOCC2)=N1,.,.,.,.,.,.
CN(C)S(=O)(=O)c1cccc(-c2nnc(SCc3cc(Cl)cc4c3OCOC4)n2N)c1,.,/,.,.,/,82
Cc1nn2c(N3CCN(c4ccccn4)CC3)cc(C(C)C)nc2c1-c1ccccc1,.,/,.,.,/,62
O=C(OCC(=O)N1N=C(c2ccc(Cl)cc2)CC1c1ccco1)c1ccccc1O (stereo not given),.,.,.,.,.,88
CCN(C(=O)C1CCN(S(=O)(=O)c2ccc3c(c2)oc(=O)n3C)CC1)c1cccc(C)c1,.,.,.,.,.,.
Cc1sc2c(=O)n3c(nc2c1C(=O)NC1CCCCC1)CCCCC3,.,.,83.9,.,.,95.7
CC1Cc2cc(C3(O)C(=O)c4ccccc4C3=O)ccc2N1 (stereo not given),2.4,.,60,.,.,.
C=CCOC(=O)c1cc(-c2ccc(/C=C3\C(=O)NC(=O)C(C#N)=C3C)o2)ccc1Cl,.,.,.,.,.,61
COC(=O)c1ccc2c(=O)n(CCCCCC(=O)NCc3ccccn3)c(=O)[nH]c2c1,.,.,.,.,.,.
O=C(Nc1ccccc1)c1cc(N2CCOCC2)nc2ccccc12,.,.,.,.,.,51
CCOC(=O)N1CCC(NC(=O)C(CC(C)C)NC(=O)C2CCC(C)CC2)CC1 (stereo not given),.,.,.,.,.,.
C=CCC(=O)OCC(=O)Nc1ccc(Oc2ccccc2)cc1,.,/,.,.,/,.
COc1ccc(NC(=O)C2CC(=O)OC23CCCCC3)cc1 (stereo not given),/,.,/,/,.,/
CCOc1cccc(SCc2noc(C(=O)NCCOC)c2C(=O)O)c1,.,.,.,.,.,.
C[C@@H](C(=O)NCc1ccccc1)N1C(=O)C2CC=CCC2C1=O (stereo not given in full),.,.,.,.,.,.
N#CCCN1CCN(C(=S)c2ccc(-c3ccc(Cl)c(Cl)c3)o2)CC1,.,.,.,.,.,61.3
CCOC(=O)N1CCN(C(=O)CS(=O)Cc2nc(-c3ccc(C)cc3)oc2C)CC1 (stereo not given),.,.,.,.,.,.
COC(=O)c1c(NC(=O)C(C)C)sc2c1C(C(=O)OC)CC2 (stereo not given),/,.,/,/,.,/
Cc1nc2ncnn2c(C)c1CCC(=O)NCCCN1CCN(c2cccc(Cl)c2)CC1,.,.,.,.,.,.
CC(C)CN(C(=O)COC(=O)Cc1c[nH]c2ccccc12)C1CCS(=O)(=O)C1 (stereo not given),.,.,.,.,.,.
O=[N+]([O-])c1ccc(C(=Nc2cccc3ccccc23)N2CCOCC2)cc1,.,.,.,.,.,.
SMILES,CYP2C9 activ,sEH inhibitor,CYP2C19 inhib,CYP2C19 activ,sEH act,CYP2C9 inhib
CCN1C(=O)/C(=C\c2ccc3c(c2)OCO3)C(C(=O)OC)=C1C,.,.,.,.,.,.
CC(Sc1nc(N2CCOCC2)c2c(c1C#N)CC(C)(C)OC2)C(=O)Nc1ccccc1 (stereo not given),/,.,/,/,.,/
Cc1ccc(CNc2cc(-c3nn4c(C)nnc4s3)ccc2C)s1,.,.,.,.,.,54
CC(=O)Nc1cccc(Oc2cc(C#N)c(C#N)cc2N2CCCCCC2)c1,.,.,96,.,.,100
O=C(CN1C(=O)C2CC=CCC2C1=O)Nc1nnc(SCc2ccc(F)cc2)s1 (stereo not given),.,.,.,.,.,.
CCN1CCCC1CNC(=O)Cn1cnc2sc(C)c(S(=O)(=O)N3CCC(C)CC3)c2c1=O (stereo not given),/,.,/,/,.,/
Cc1cccc2cc(CN(Cc3ccccc3)C(=O)N(C)C)c(=O)[nH]c12,.,.,.,.,.,.
CN(C(=O)c1cccc(C#N)c1)c1nnc(-c2ccncc2)s1,.,.,93,.,.,70
CC(C)Cn1c(N)c(C(=O)COC(=O)CC23CC4CC(CC(C4)C2)C3)c(=O)n(C)c1=O,.,.,63,.,.,85
COc1cccc(NC(=O)CSc2nc3ccccc3c(=O)n2CCCC(=O)N2CCCC2)c1,.,.,72,.,.,88
Cc1oc(-c2ccccc2F)nc1CS(=O)(=O)CC(=O)N1CCOCC1,.,/,.,.,/,.
CC(C)(C)C1CCC(=NNS(=O)(=O)c2ccc(Br)cc2)CC1 (stereo not given),/,.,/,/,.,/
Cc1ccc(SCC(=O)NCC(C)C)cc1,.,/,75,.,/,50
FC(F)(F)C1CC(c2cccs2)Nc2ncnn21 (stereo not given),.,.,.,.,.,.
O=C(NCc1cccs1)c1cnc2sccn2c1=O,.,/,.,.,/,.
Cc1ccc(C)c(OCCCCn2ccnc2)c1,.,.,98,.,.,93
CCOC(=O)C(NC(=O)Nc1cccc(C)n1)(OCC(F)(F)F)C(F)(F)F (stereo not given),.,.,.,.,.,.
O=S(=O)(NCCOc1ccc(F)cc1)c1ccc2c(c1)OCCO2,2.4,/,91.4,.,/,.
CSc1[nH]c(=O)c(C(=O)O)cc1C#N,.,.,.,.,.,.
N#Cc1c(NC(=O)CSc2nnnn2C2CCCCC2)sc2c1CCCC2,.,.,.,.,.,66.6
CC(C)C(=O)Nc1ccc(NC(=O)c2cc3ccccc3o2)cc1,.,.,.,.,.,.
O=C(C1CCCCC1)N1CCCn2c1nc1ccccc12,.,.,.,.,.,.
NC(=O)c1noc(C(=O)N(CC(=O)NC2CCCC2)Cc2ccc3c(c2)OCO3)c1N,/,.,/,/,.,/
CN(C)/C=C(/C(=O)c1ccc(Cl)cc1)S(=O)(=O)c1ccc(Cl)cc1,.,.,62,.,.,.
COCCCNc1oc(-c2ccccc2F)nc1C#N,.,.,66.5,.,.,58.2
SMILES,CYP2C9 activ,sEH inhibitor,CYP2C19 inhib,CYP2C19 activ,sEH act,CYP2C9 inhib
COCCn1nnnc1C(c1ccccc1OC)N1CCc2ccccc2C1 (stereo not given),/,.,/,/,.,/
Cc1cccc(C)c1-n1c(C)cc(/C=N\Nc2ccc([N+](=O)[O-])cn2)c1C,.,.,.,.,.,.
CCCOC(=O)c1ccc(-c2c(C)noc2-c2ccc(OC)cc2O)o1,.,.,80.8,.,.,92.4
CC(Sc1nnc(N)s1)C(=O)Nc1ccc(N2CCOCC2)cc1 (stereo not given),.,.,.,.,.,.
COCCN(C(=O)c1ccco1)C(C(=O)NC1CCCC1)c1cccs1 (stereo not given),/,.,/,/,.,/
O=C(NC1CCCCC1)NC1(C(=O)NCCCN2CCOCC2)CCCCC1,.,.,.,.,.,.
O=C(CN(C1CCCCC1)S(=O)(=O)c1ccc(Cl)cc1)N1CCOCC1,.,.,.,.,.,.
O=C1c2ccccc2OC2(C=Cc3ccccc3O2)N1Cc1ccccc1 (stereo not given),.,.,97.1,.,.,94.1
